The record followed here is PubChem BioAssay (NCI).

A short description of experiment [1]: NCI Yeast Anticancer Drug Screen. Data for the rad50 strain (AID 155).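 Note: 0% = growth of vehicle-only cultures of the same strain.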 To be noted: S. cerevisiae rad50 strain growth inhibition, hits give high values. In outline:
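Cells are treated with compound, grown, and their growth is then scored against vehicle-only cultures of the same repair-deficient yeast strain.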

A short description of experiment [2]: NCI Yeast Anticancer Drug Screen. Data for the mec2-1 strain (AID 157). To be noted: S. cerevisiae mec2-1 strain, hits give high values. The method, boiled down: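 Each compound was tested on mec2-1 yeast, a strain altered in DNA damage repair or cell cycle control. Growth inhibition is reported relative to vehicle.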
Experiment [3] in a line: NCI Yeast Anticancer Drug Screen. Data for the sgs1 mgt1 strain (AID 161).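 Note: 0% = growth of cultures given vehicle only.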 The conditions noted are these: S. cerevisiae sgs1 mgt1 strain, hits give high values. The method, boiled down: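 Test agents were incubated with a DNA-repair-mutant yeast strain. Growth was then read and compared against vehicle-treated controls.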
Experiment [4] is described as follows: NCI Yeast Anticancer Drug Screen. Data for the cln2 rad14 strain (AID 165).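 Note: 0% = growth equal to vehicle treated cultures.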 To be noted: S. cerevisiae cln2 rad14 strain, hits give high values. In outline: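 Test compounds were added to cln2 rad14 yeast cultures; inhibition of growth was then determined by comparison with vehicle treatment.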
Experiment [5] is described as follows: NCI Yeast Anticancer Drug Screen. Data for the bub3 strain (AID 167). The conditions noted are these: S. cerevisiae bub3 mutant strain, hits give high values. The method, boiled down:
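Part of a panel of yeast mutants defective in DNA damage repair or cell cycle regulation. Each strain is grown with compound, and inhibition is calculated relative to solvent-treated cultures.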

Experiment [6] can be described thus: NCI Yeast Anticancer Drug Screen. Data for the mlh1 rad18 strain (AID 175). The conditions noted are these: S. cerevisiae mlh1 rad18 strain growth inhibition, hits give high values. The method, boiled down:
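Inhibition values reflect reduced growth of mutant yeast versus vehicle-treated controls following compound exposure; the mutations affect DNA damage repair.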

Where [7] appears, read: at 5.0 µM (retest, dose inferred, filed as 0.5).
[8] abbreviates: at 50.0 µM (retest, dose inferred, filed as 5.0).

The structures appear in SMILES notation. This is part of a sample that, as a whole, favours compounds with a hit. Of some 79,000 tested, about 15% had one in any assay. A number with no mark means an inactive call. Calls of active or inactive are those of the source. Cut-off read from the data, not from the text of the source: active = growth inhibition above about 70%; inactive = the rest.

As to `CCN1CCNc2c3cc(OC)ccc3nc3c([N+](=O)[O-])ccc1c23`, the growth inhibition in experiment [1] (setting [7]) was -10%; in experiment [1] (setting [8]), 37%; in experiment [1] (at 50.0 µM) it was 42.2%; in experiment [2] (setting [7]) it was -19%; in experiment [2] (setting [8]), 7%; in experiment [2] (at 50.0 µM), 15.2%. Also, the growth inhibition in experiment [3] (setting [7]) was -9%; in experiment [3] (setting [8]) it was 0%; in experiment [3] (at 50.0 µM), 39.8%; in experiment [4] (setting [7]) it was -2%; in experiment [4] (setting [8]), 40%; in experiment [4] (at 50.0 µM) it was 7.8%. Besides, the growth inhibition in experiment [5] (setting [7]) was 1%; in experiment [5] (setting [8]) it was 2%; in experiment [5] (at 50.0 µM), -3.6%; in experiment [6] (setting [7]) it was -41%; in experiment [6] (setting [8]) it was 41%; in experiment [6] (at 50.0 µM) it was 71.7% (active).
Regarding `CC(/C=C1\CCC(CN(C)C)C1=O)c1cccc(Br)c1` (stereo not drawn), the growth inhibition in experiment [1] (setting [7]) was -11%; in experiment [1] (setting [8]), 97% (active); in experiment [1] (at 50.0 µM), 93.8% (active); in experiment [2] (setting [7]), -1%; in experiment [2] (setting [8]), 99% (active); in experiment [2] (at 50.0 µM), 94% (active). Moreover, the growth inhibition in experiment [3] (setting [7]) was 5%; in experiment [3] (setting [8]) it was 97% (active); in experiment [3] (at 50.0 µM) it was 93.5% (active); in experiment [4] (setting [7]) it was 16%; in experiment [4] (setting [8]), 98% (active); in experiment [4] (at 50.0 µM) it was 92.2% (active). Besides, the growth inhibition in experiment [5] (setting [7]) is 18%; in experiment [5] (setting [8]), 99% (active); in experiment [5] (at 50.0 µM), 92.7% (active); in experiment [6] (setting [7]) it was 7%; in experiment [6] (setting [8]), 98% (active); in experiment [6] (at 50.0 µM), 91.6% (active).
As to `CC(NNC(=S)N1CCCCCC1)c1cc2ccccc2cn1` (stereo not drawn), the growth inhibition in experiment [1] (setting [7]) was 52%; in experiment [1] (setting [8]), 95% (active); in experiment [1] (at 50.0 µM), 86.2% (active); in experiment [2] (setting [7]) it was 65%; in experiment [2] (setting [8]), 97% (active); in experiment [2] (at 50.0 µM), 78.7% (active). In addition, the growth inhibition was 93% (active) in experiment [3] (setting [7]); 96% (active) in experiment [3] (setting [8]); 86.6% (active) in experiment [3] (at 50.0 µM); 90% (active) in experiment [4] (setting [7]); 91% (active) in experiment [4] (setting [8]); 68.5% in experiment [4] (at 50.0 µM). Further, the growth inhibition in experiment [5] (setting [7]) is 87% (active); in experiment [5] (setting [8]), 96% (active); in experiment [5] (at 50.0 µM), 83.5% (active); in experiment [6] (setting [7]), 47%; in experiment [6] (setting [8]), 95% (active); in experiment [6] (at 50.0 µM) it was 90.5% (active).
Regarding `CC1C[C@]2(C)C(=S)Nc3ccccc3[C@@H]2Nc2ccccc21` (stereo partly drawn), the growth inhibition was -1% in experiment [1] (setting [7]); 43% in experiment [1] (setting [8]); 21.9% in experiment [1] (at 50.0 µM); 8% in experiment [2] (setting [7]); 55% in experiment [2] (setting [8]); 17.9% in experiment [2] (at 50.0 µM). Moreover, the growth inhibition is 23% in experiment [3] (setting [7]); 74% (active) in experiment [3] (setting [8]); 48.8% in experiment [3] (at 50.0 µM); 26% in experiment [4] (setting [7]); 60% in experiment [4] (setting [8]); 19.8% in experiment [4] (at 50.0 µM). The growth inhibition in experiment [5] (setting [7]) was 24%; in experiment [5] (setting [8]), 82% (active); in experiment [5] (at 50.0 µM), 42.3%; in experiment [6] (setting [7]), 6%; in experiment [6] (setting [8]) it was 58%; in experiment [6] (at 50.0 µM) it was 63.3%.
Take `COc1cc(O)c2c(c1)C(=O)C1=C(C2=O)[C@@H](C)OC(C)[C@H]1O` (stereo partly drawn): the growth inhibition in experiment [1] (setting [7]) is 8%; in experiment [1] (setting [8]) it was 96% (active); in experiment [1] (at 50.0 µM), 53.4%; in experiment [2] (setting [7]), 2%; in experiment [2] (setting [8]), 94% (active); in experiment [2] (at 50.0 µM) it was 6.2%. Also, the growth inhibition in experiment [3] (setting [7]) was 8%; in experiment [3] (setting [8]) it was 97% (active); in experiment [3] (at 50.0 µM), -4.5%; in experiment [4] (setting [7]) it was 1%; in experiment [4] (setting [8]) it was 95% (active); in experiment [4] (at 50.0 µM), -22.4%. Further, the growth inhibition was 21% in experiment [5] (setting [7]); 97% (active) in experiment [5] (setting [8]); -2.75% in experiment [5] (at 50.0 µM); 8% in experiment [6] (setting [7]); 97% (active) in experiment [6] (setting [8]); -6.25% in experiment [6] (at 50.0 µM).
Turning to `CC(=O)CC(C)=NCCN=C(C)CC(C)=O.[Pd]`, the growth inhibition was -6% in experiment [1] (setting [7]); 61% in experiment [1] (setting [8]); 76% (active) in experiment [1] (at 50.0 µM); -1% in experiment [2] (setting [7]); 78% (active) in experiment [2] (setting [8]); 67.2% in experiment [2] (at 50.0 µM). For the same compound, the growth inhibition in experiment [3] (setting [7]) is 0%; in experiment [3] (setting [8]), 96% (active); in experiment [3] (at 50.0 µM) it was 94.3% (active); in experiment [4] (setting [7]) it was -5%; in experiment [4] (setting [8]), 41%; in experiment [4] (at 50.0 µM), 53%. The growth inhibition was -1% in experiment [5] (setting [7]); 60% in experiment [5] (setting [8]); 76.2% (active) in experiment [5] (at 50.0 µM); -9% in experiment [6] (setting [7]); 74% (active) in experiment [6] (setting [8]); 83.7% (active) in experiment [6] (at 50.0 µM).
